Laboratory results reported in PubChem BioAssay AID588674 (Broad Institute, 2011).
Hit rate of the full screen: of about 360,000 compounds, about 1,800 (0.5%) were called active. The sample as a whole holds a higher share of actives than the screen did. A number with no mark means an inactive call.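 How the source made its calls: active means mean inhibition of at least 75% with every replicate also reaching 75%; inconclusive means mean inhibition at least 75% but some replicate below; inactive means mean inhibition below 75%.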

Assay: Shn3 3'UTR reporter decrease in osteoblasts – cell-based, Clone20 osteoblasts, firefly luciferase, set 2, Schnurri-3 inhibitor project, primary screen (AID 588674);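 further: 0% = median of neutral control wells and 100% = pilot-screen positive control compound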
Conditions: Clone20 osteoblast Shn3 3'UTR firefly luciferase, 24 h; at 12.5 µM; hits give high values

Going from `Cc1cc(=O)oc2cc(OC(C)C(=O)Nc3ccc(N4CCOCC4)cc3)ccc12` (stereo unspecified) to `CCn1nc(C(=O)Nc2ccc(N3CCOCC3)cc2)c2ccccc2c1=O`, the inhibition falls from 10% to 5.09%.

First: O=C(CSc1nnnn1-c1ccc2c(c1)CCC2)Nc1ccc2c(c1)OCCO2
Second: Cc1csc(NC(=O)CSc2nc(=O)cc(N)n2-c2ccc(F)cc2)n1
The inhibition of the first is higher: 0.48% for the first, -11% for the second.

First: FC(F)(F)c1cccc(-c2nc(COc3ccc(Cl)cc3Cl)no2)c1
Second: N#Cc1c(-c2ccccc2)nc(SCc2cccc(C(F)(F)F)c2)[nH]c1=O
The inhibition of the first is higher: 6.45% for the first, -18.7% for the second.

First: c1ccc(-c2nccc(-c3ccc(-n4cnc5ccccc54)cc3)n2)nc1
Second: Cc1nc2ccccc2c(C(=O)O)c1-c1ccccn1
The inhibition of the first is higher: 11.2% for the first, -12.3% for the second.

First: CN(CC(=O)NCc1ccncc1)S(=O)(=O)c1ccc(Br)cc1
Second: Cc1ccc(S(=O)(=O)CCC(=O)Nc2nnc(CC(C)C)s2)cc1
The inhibition of the first is higher: 7.05% for the first, -5.29% for the second.

Compared with `O=C(NC1=NCCS1)c1ccc(Cl)s1`, `NC(=O)CSc1nnc(NC(=O)c2ccc(Br)o2)s1` is higher in inhibition: -84.7% for the first, -19.4% for the second.

First: C=C1C(=O)[C@]23C[C@H]1CCC2[C@@]1(C)C(C[C@@H]3O)[C@](C)(C(=O)O)CC[C@@H]1O (stereo partly specified)
Second: C[C@H]([C@@H](O)[C@@H](O)[C@@H](C)C(C)(C)C)[C@H]1CC[C@H]2C3CC[C@H]4C[C@H](OS(=O)(=O)O)[C@@H](OS(=O)(=O)O)C[C@]4(C)[C@H]3CC[C@]12C (stereo partly specified)
The inhibition of the first is higher: 29.4% for the first, -9.66% for the second.

Compared with `NC(=O)C1CCN(C(=O)c2cc(S(=O)(=O)N3CCN(c4ccccc4)CC3)ccc2Cl)CC1`, `O=C(Cc1ccccc1)NNC(=O)C1CCN(c2ncccn2)CC1` is higher in inhibition: -11.1% for the first, -8.28% for the second.

Compared with `CC1CCC(N2CC(=O)N(Cc3ccc4c(c3)OCO4)C(c3ccc(F)cc3)C2=O)CC1` (stereo unspecified), `CC1=C(C(=O)N2CCOCC2)CC(CC(=O)NCc2ccco2)C(=O)N1Cc1ccc(F)cc1` (stereo unspecified) is lower in inhibition: 7.77% for the first, -16.3% for the second.

First: COc1cc(SC)ccc1C(=O)NNC(=O)C1COc2ccccc2O1 (stereo unspecified)
Second: COc1ccc(NC(=O)C2Cc3c(-c4cccc(NC(C)=O)c4)ccnc3O2)cc1OC (stereo unspecified)
The inhibition of the first is lower: 4.8% for the first, 47.1% for the second.

First: C=CCn1c(COc2cccc3cccnc23)nnc1SCC(=O)OC
Second: C=CCOc1ccccc1NC(=O)CN1C(=O)CNC1=O
The inhibition of the first is higher: 0.069% for the first, -14.9% for the second.

First: CCOc1ccc(C(CCc2ccccc2)NC(=O)c2ccc(OC)c(OC)c2)cc1OCC (stereo unspecified)
Second: CC(CCc1ccccc1)NC(=O)COC(=O)c1ccc(F)cc1 (stereo unspecified)
The inhibition of the first is higher: 20% for the first, -0.45% for the second.

Compared with `COC(=O)c1sccc1-n1cccc1C(=O)C(=O)N1CCCCC1`, `Cc1cccc(C(=O)Nc2nnc(S(=O)(=O)N3CCCCCC3)s2)c1` is lower in inhibition: 2.95% for the first, -6.34% for the second.

Going from `CS/C(=C\C(=O)c1ccco1)Nc1ccccc1Cl` to `O=C(COc1ccc(-n2cnnn2)cc1)Nc1ccccc1Cl`, the inhibition rises from -15.1% to 1.66%.

Going from `Cc1cccc(N2CCN(C(=O)CCS(=O)(=O)c3ccc4c(c3)NC(=O)C(C)S4)CC2)c1C` (stereo unspecified) to `Cc1cc(=O)oc2cc(OCC(=O)N3CCN(c4ccc(F)cc4)CC3)c(Cl)cc12`, the inhibition falls from 78.8% to 4.64%.

First: CC(=O)Nc1ccc(NC(=O)C(C)OC(=O)C2CC(=O)N(CCc3ccccc3)C2)cc1 (stereo unspecified)
Second: COc1cc(C(C)=O)ccc1OC(C)C(=O)Nc1ccc(S(=O)(=O)N2CCCC2)cc1 (stereo unspecified)
The inhibition of the first is lower: -14.3% for the first, -9.75% for the second.

Going from `O=C(COC(=O)C1CC2CCCC(C1)C2=O)NC(=O)c1ccccc1` (stereo unspecified) to `CC(=O)c1ccccc1NC(=O)CC1(CC(=O)O)CCCCC1`, the inhibition falls from 14.5% to -24.1%.

Compared with `COc1ccc(C(C#N)=C2C=CC(=NO)c3ccccc32)cc1`, `Cc1ccc(COc2ccc(C(=O)NN)cc2)cc1` is lower in inhibition: 18.4% for the first, -0.097% for the second.

Going from `O=C(Nc1nnc(-c2ccc(F)cc2)s1)c1c(F)cccc1Cl` to `Cc1cccc(C)c1NC(=O)CN1CCN(c2ccc(F)cc2)CC1`, the inhibition rises from -31.5% to -13.2%.

First: O=C(O)C1C2C=CC(O2)C1C(=O)Nc1ccccn1 (stereo unspecified)
Second: S=C(NN=Cc1ccccn1)Nc1ccccn1
The inhibition of the first is lower: 1.15% for the first, 67.3% for the second.

Going from `NC(=O)C1CCN(Cc2nc3c(Br)cc(Br)cc3c(=O)[nH]2)CC1` to `O=c1cc(CN2CCCCCCC2)c2c(ccc3ccccc32)o1`, the inhibition rises from 9.29% to 21.3%.

Going from `CC(C)C[C@H]1CNC(=S)N1C[C@H]1CCCN1C[C@H](Cc1ccc(O)cc1)N1C[C@H](Cc2ccc(O)cc2)N(CC2CCCCC2)C1=S` to `COc1ccc(S(=O)(=O)N2CCCCCC2)cc1NC(=O)Cc1ccc(OC)c(OC)c1`, the inhibition falls from 9.03% to 6.94%.

Going from `Cc1noc(COc2ccccc2OCc2onc(C)c2Cl)c1Cl` to `Cc1noc(C)c1COC(=O)Cn1c(C)nc2ccccc21`, the inhibition falls from 9.9% to 6.2%.

Compared with `O=C(C=CC(=O)Nc1ccc(F)cc1F)Nc1ccc(F)cc1F`, `Cn1nccc1C(=O)NC1CCCc2c1cnn2-c1ccc(F)cc1F` (stereo unspecified) is higher in inhibition: 12.7% for the first, 77.1% for the second.

Compared with `CC1(C)OC(=O)N2CCc3ccccc3C21C` (stereo unspecified), `Cc1ccc2c(c1)N(C(=O)CCC(=O)N1CCc3ccccc3C1)CCO2` is higher in inhibition: -7.85% for the first, 11.3% for the second.

Compared with `CC(OC(=O)c1cccnc1Cl)C(=O)NC1CCCCC1` (stereo unspecified), `O=C(CN1CCN(C(=O)C2CCCO2)CC1)Nc1c(Cl)cccc1Cl` (stereo unspecified) is higher in inhibition: -10.8% for the first, 1.7% for the second.

First: COC(=O)C1CCN(C(=O)NC2CC(=O)N(c3ccc4c(c3)OCCO4)C2)CC1 (stereo unspecified)
Second: COc1ccc(-c2ccc(C(=O)NCCN3CCOCC3)c3occc23)c(C)c1
The inhibition of the first is lower: -6.55% for the first, 12.3% for the second.

Going from `CC(=O)Nc1cc(-c2cccc(CO)c2)cn2c(-c3cccc(C(F)(F)F)c3)cnc12` to `CN(Cc1ccc(C(F)(F)F)cc1)C(=O)[C@H]1O[C@@H](n2cnc3c(N)ncnc32)[C@H](O)[C@@H]1O`, the inhibition falls from 10.6% to 6.4%.

First: Cn1c(=O)c2c(nc(OCc3cccnc3)n2Cc2ccccc2)n(C)c1=O
Second: C=CCn1c(Oc2ccc(C(=O)OC)cc2)nc2c1c(=O)n(C)c(=O)n2C
The inhibition of the first is higher: 30% for the first, 21% for the second.

First: CCCn1c(=S)[nH]c2ccc(C(F)(F)F)cc21
Second: Nc1ncnc2c1ncn2[C@@H]1O[C@H](C(=O)NCC(F)(F)F)[C@@H](O)[C@H]1O
The inhibition of the first is lower: -4.29% for the first, 2.47% for the second.

Compared with `COc1ccc(C(=O)NC2CCCc3c2cnn3-c2cccc(C)c2C)c(OC)n1` (stereo unspecified), `COc1ccc(-n2c(C)nn(CC3CC3)c2=O)cc1` is lower in inhibition: 84.1% for the first, 0.917% for the second.

First: C/C(=N\NC(=O)C1(C)CC1(Br)Br)c1ccc(C)cc1C (stereo unspecified)
Second: Cc1cc(=O)oc2c3c(cc(OCC(=O)NCC(O)c4ccccc4)c12)OC(C)(C)CC3 (stereo unspecified)
The inhibition of the first is higher: 8.35% for the first, 0.998% for the second.

Going from `Cc1cc(=O)[nH]c(N/N=C/c2c(C)nn(-c3ccccc3Cl)c2Cl)n1` to `Cc1[nH]c2ccccc2c1-c1ccc(Cl)nn1`, the inhibition falls from 14.6% to -0.142%.

First: C/C=C(/C)C(=O)O[C@@H]1c2cc3c(c4c2[C@@]2(CO4)C(=O)C(OC)=C(OC)C=C2C[C@@H](C)[C@H]1C)OCO3
Second: COc1cc2c(cc1OC)C(=O)NCC(C)(C)O2
The inhibition of the first is lower: -16.2% for the first, 9.62% for the second.

Going from `Cc1onc(-c2ccccc2Cl)c1C(=O)N(Cc1ccc(N(C)C)cc1)C(C)C` to `CCOc1ccc(N(C)S(=O)(=O)c2cnc[nH]2)cc1`, the inhibition falls from 15% to 14%.

First: Cc1cc2cc3n(c2nn1)N=C(Cl)CC3
Second: Cn1c(=O)c2c(SCC(=O)NCC3CCCO3)nc(CC(C)(C)C)nc2n(C)c1=O (stereo unspecified)
The inhibition of the first is higher: 15.8% for the first, -3.55% for the second.

For `O=c1c2ccccc2nc2n1C(CSCc1ccccc1)CS2` (stereo unspecified), the inhibition was 76.2%.

In the case of `CC(C)(C)Nc1nc(-c2ccccn2)nc2ccccc12`, the inhibition is reported as 89.7% (active).
For `O=C(/C=C/Sc1ncn[nH]1)c1ccc(Cl)cc1`, the inhibition was 97.7% (active).
In the case of `COc1cc(SC)ccc1C(=O)Nc1nc(C)cs1`, the inhibition is reported as 86.2% (active).
With `CCCCC(=O)NC(c1ccc(OC)c(OC)c1)c1ccc2cccnc2c1O` (stereo unspecified) the inhibition was 87.9% (active).
In the case of `O=C(Nc1ccccc1Cl)/C(Cl)=C(\Cl)S(=O)c1ccccc1` (stereo unspecified), the inhibition is reported as 97.6% (active).
In the case of `Cc1ccc(CS(=O)(=O)c2ncc(Cl)c(C(=O)Nc3nnc(C)s3)n2)cc1`, the inhibition is reported as 98.8% (active).
In the case of `CSc1nnc(NC(=O)c2nc(S(=O)(=O)Cc3ccc(C)cc3)ncc2Cl)s1`, the inhibition is reported as 97% (active).
With `Oc1c(CN2CCCC2)cc(COCc2ccccc2)c2cccnc12` the inhibition was 86% (active).
For `Oc1c(CN2CCN(c3ccc(F)cc3)CC2)cc(Cl)c2cccnc12`, the inhibition was 83.5% (active).
For `C=CCOc1nc2c(c(=O)n(C)c(=O)n2C)n1Cc1ccc(Cl)cc1Cl`, the inhibition was 86.3% (active).
For `Cn1nccc1C(=O)NC1CCCc2c1cnn2-c1ccccc1F` (stereo unspecified), the inhibition was 90.2% (active).
For `Cc1nnc(N/N=C/c2ccccn2)[nH]c1=O`, the inhibition was 90.6% (active).
With `NC1=CC(=O)C(=O)c2cccnc21` the inhibition was 96.6% (active).
With `COc1ccc(-c2ccc(Nc3ccc(S(=O)(=O)N4CCCC4)cc3)nn2)cc1OC` the inhibition was 91.7% (active).
With `CCCCCCCCCCOC(=O)Cn1c(COc2ccc(C)cc2)[n+](C)c2ccccc21` the inhibition was 94.3% (active).
For `O=c1c2ccccc2nc2n1C(CSCc1cccc(C(F)(F)F)c1)CS2` (stereo unspecified), the inhibition was 92.5% (active).
For `C=CCn1c(C)cc(C2=NNC(=NCC)SC2)c1C`, the inhibition was 91% (active).
With `C[C@@H]1C[C@@H]2O[C@H]2/C=C\C=C\C(=O)Cc2c(Cl)c(O)cc(O)c2C(=O)O1` the inhibition was 86.9% (active).
